Consider five compounds from PubChem BioAssay AID651800 (The Scripps Research Institute Molecular Screening Center, 2012).

Structures are written as SMILES. Out of some 360,000 compounds screened, about 1,300 (0.36%) were called active. What follows is part of a selection rich in actives, with near analogues and random picks from the rest. Unmarked numbers belong to inactive results. Cut-off read from the data, not from the text of the source: active = inhibition above about 19%; inactive = the rest.

What is called inhibition is the change of the read-out against control, counted positive when it falls.

This assay has as its system T-cell receptor (TCR). The assay is described as follows: small molecules blocking TCR binding to CD3 – biochemical, fluorescence, TAMRA-labeled TCR probe, primary screen (AID 651800).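 Note: recombinant mutant TCR 2C K166C tagged with TAMRA read by polarization; 0% = receptor in buffer alone and 100% = receptor with positive control.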 The note with it: at 9.4 µM, stronger effect = higher value.
For the compound `CC/C(=N\NC(=O)c1ccccc1O)c1c(O)n(Cc2ccccc2)c(=O)[nH]c1=O`, the inhibition was 28.9% (active).
As to `Cc1ccc(N(C)C(=O)Oc2cccc3ccc(C)nc23)cc1`, the inhibition was 1.25%.
Under `COc1ccc(NC(=O)c2cn(CCC#N)nc2-c2ccc([N+](=O)[O-])cc2)cc1` stands 6.55%.
Under `CCCCCCN=C(CC)c1c(O)n(CCCC)c(=O)[nH]c1=O` stands 0.66%; under `CCCCn1c(O)c(C(CC)=NCc2ccco2)c(=O)[nH]c1=O`, -3.64%.
